This is an account of results in PubChem BioAssay (NCI).

About 79,000 compounds went through this panel and 15% of them were active in at least one assay; those are over-represented in the sample as a whole. Unmarked numbers belong to inactive results. Calls of active or inactive are those of the source. Rule as the data show it: active = growth inhibition above about 70%; inactive = the rest.

Test [1] in a line: NCI Yeast Anticancer Drug Screen. Data for the rad50 strain (AID 155).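 Also: 0% = growth of vehicle-only cultures of the same strain.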 The conditions noted are these: S. cerevisiae rad50 strain growth inhibition; at 50.0 µM; stronger effect = higher value. The method, boiled down:
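A DNA repair-deficient yeast mutant serves as the test organism; compound-induced growth inhibition is calculated against vehicle-treated cells.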

Test [2] in a line: NCI Yeast Anticancer Drug Screen. Data for the mec2-1 strain (AID 157). Particulars: S. cerevisiae mec2-1 strain, at 50.0 µM, stronger effect = higher value. The method, boiled down:
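Compounds were applied to mec2-1 yeast cells. Their growth was then compared with that of vehicle-treated cultures to give growth inhibition.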

Test [3] can be described thus: NCI Yeast Anticancer Drug Screen. Data for the sgs1 mgt1 strain (AID 161).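 Also: 0% = growth of cultures given vehicle only.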 Particulars: S. cerevisiae sgs1 mgt1 strain, at 50.0 µM, stronger effect = higher value. The method, boiled down: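 This yeast growth screen uses a strain with defined DNA-repair lesions; compound-treated growth is compared with vehicle-treated growth.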
Test [4] in a line: NCI Yeast Anticancer Drug Screen. Data for the cln2 rad14 strain (AID 165).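 Also: 0% = growth equal to vehicle treated cultures.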 Particulars: S. cerevisiae cln2 rad14 strain, at 50.0 µM, stronger effect = higher value. Summed up: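 Strain: cln2 rad14 yeast, altered in cell cycle control and DNA damage repair. Read-out: growth inhibition vs vehicle.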
Test [5] in a line: NCI Yeast Anticancer Drug Screen. Data for the bub3 strain (AID 167). The conditions noted are these: S. cerevisiae bub3 mutant strain, at 50.0 µM, stronger effect = higher value. Summed up:
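Inhibition values come from growth of compound-treated mutant yeast normalised to vehicle-treated controls.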

Test [6] in a line: NCI Yeast Anticancer Drug Screen. Data for the mlh1 rad18 strain (AID 175). The conditions noted are these: S. cerevisiae mlh1 rad18 strain growth inhibition; at 50.0 µM; stronger effect = higher value. Summed up: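 A repair-deficient yeast strain is exposed to test compound, and growth is scored relative to vehicle-treated controls.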

Turning to `Cc1cccc(C)c1NC(=O)Nc1cccc(C#N)c1`, the growth inhibition in test [1] is -0.3%; in test [2], -10.8%; in test [3], 7.35%; in test [4] it was 15.3%; in test [5] it was -0.55%; in test [6], 17.4%.

For `O=C1CSC(c2cccc(Cl)c2)N1CCN1C(=O)CSC1c1cccc(Cl)c1` (stereo not drawn), the growth inhibition in test [1] was -14.6%; in test [2] it was 9%; in test [3], -2.55%; in test [4] it was -20.8%; in test [5] it was 2.75%; in test [6], -6.6%.

With `Clc1ccc(Cc2ccc(Br)cc2)cc1`, the growth inhibition in test [1] is 43.6%; in test [2], -10.3%; in test [3], 38.5%; in test [4] it was 2.45%; in test [5], 49%; in test [6] it was 13.2%.

Consider `N=C(N)C1CC1`, for which the growth inhibition in test [1] is -6.75%; in test [2], -9.5%; in test [3], -8.9%; in test [4], 12.8%; in test [5], 2.4%; in test [6] it was -13.2%.

With `COc1cccc2c1C(=O)c1c(O)c3c(c(O)c1C2=O)C[C@@](O)(/C(C)=N\NC(=O)CCC(N)C(=O)O)C[C@@H]3OC1CC(N)C(O)C(C)O1` (stereo partly drawn) (tested in a mixture with another compound), the growth inhibition in test [1] was -30.9%; in test [2], -57.9%; in test [3] it was 0.65%; in test [4] it was -6.05%; in test [5], -25.8%; in test [6], -46.7%.

Consider `c1ccc(N=C(Nc2ccccc2)N2CCCCC2)cc1`, for which the growth inhibition in test [1] is -20%; in test [2], -50.4%; in test [3] it was -7.9%; in test [4] it was 9.85%; in test [5], 9.35%; in test [6], -21.6%.

For `O=C(O)CC(NC(=O)CP(=O)(O)O)C(=O)O` (stereo not drawn), the growth inhibition is -9.4% in test [1]; -21.9% in test [2]; -10.6% in test [3]; 2% in test [4]; -8.5% in test [5]; -13.1% in test [6].

Consider `CC(C)(CCl)c1ccccc1`, for which the growth inhibition in test [1] was -10.6%; in test [2] it was -3.1%; in test [3], -6.3%; in test [4], 0.75%; in test [5] it was 4%; in test [6], -0.55%.

Consider `Cc1nc(N)[nH]c(=O)c1CCCN=Cc1ccccc1`, for which the growth inhibition in test [1] was 8.5%; in test [2] it was 56.5%; in test [3], 2.8%; in test [4] it was 18.5%; in test [5], 92.2% (active); in test [6] it was 51.1%.

With `Cc1cccc(C(C)C)c1NC(=O)C(=O)CC(=O)c1c(C)n([O-])c2ccccc2[n+]1=O`, the growth inhibition in test [1] was -7.2%; in test [2] it was 9.45%; in test [3], -10%; in test [4] it was 12.2%; in test [5], -13.1%; in test [6], -16.2%.

`CC/C=C(\C)C1(CC)C(=O)NC(=O)N=C1N` (stereo not drawn): the growth inhibition in test [1] is -1.35%; in test [2], 3.55%; in test [3], 5.9%; in test [4] it was 4.55%; in test [5], -2%; in test [6], -11.9%.

For the compound `O=S(=O)(NC1c2ccccc2Oc2ccccc21)c1ccc2ccccc2c1`, the growth inhibition in test [1] is 28.4%; in test [2], 11.1%; in test [3], 16.6%; in test [4], 19.1%; in test [5] it was 9.65%; in test [6], 39.7%.

Consider `CC(O)(/C=C/c1ccccc1)P(=O)(O)c1ccccc1` (stereo not drawn), for which the growth inhibition is -40% in test [1]; -13.2% in test [2]; -29.1% in test [3]; -13% in test [4]; -13.3% in test [5]; 9.4% in test [6].

Consider `CC(C)=C(C)CCC(C)CC(C)O` (stereo not drawn), for which the growth inhibition in test [1] was -2.9%; in test [2], -14%; in test [3], -0.05%; in test [4], -5.6%; in test [5] it was -5.9%; in test [6], -5.85%.

As for `CCCC(=O)SCC[N+](C)(C)C`, the growth inhibition was -10.2% in test [1]; -48.3% in test [2]; 15.4% in test [3]; 21.6% in test [4]; -13.3% in test [5]; 4.5% in test [6].

`O=C(NCc1ccccc1)C1C2CCC(C2)C1C(=O)NCc1ccccc1` (stereo not drawn): the growth inhibition in test [1] is -0.85%; in test [2] it was 50.8%; in test [3], -1.95%; in test [4], -2.35%; in test [5] it was 22.9%; in test [6] it was -6.35%.

Take `O=[N+]([O-])c1ccc(Sc2ccc([N+](=O)[O-])cc2)cc1`: the growth inhibition in test [1] is 2.35%; in test [2] it was 1.45%; in test [3] it was 8%; in test [4], 22.6%; in test [5], -0.1%; in test [6], 11.3%.

Consider `COC(=O)C1(Cc2ccc3c(c2)CCC3)Cc2ccccc2C1=O` (stereo not drawn), for which the growth inhibition in test [1] was 5.1%; in test [2], 22.4%; in test [3] it was 25.1%; in test [4] it was 21.6%; in test [5], 49.5%; in test [6], 8.8%.

Consider `O=C1CN(CCCN2CCOCC2)CC(=O)N2Cc3ccccc3CN12`, for which the growth inhibition in test [1] is -25.9%; in test [2] it was -3.8%; in test [3], -9.45%; in test [4], -0.45%; in test [5], 2.95%; in test [6], 3.7%.

For `CC1(C)CC(=O)c2c([nH]c(=S)c(C#N)c2-c2ccc(Br)cc2)C1`, the growth inhibition in test [1] was -37.3%; in test [2], -13.1%; in test [3], -27.4%; in test [4] it was -11.8%; in test [5], -8.7%; in test [6] it was -42.1%.

`COc1ccc(N)c(OC)c1`: the growth inhibition in test [1] was -30.6%; in test [2], -37%; in test [3] it was -90%; in test [4], 12.9%; in test [5], -39.6%; in test [6], -34%.

`COC(=O)C(=O)C(C(=O)C(=O)Nc1ccccc1[N+](=O)[O-])c1nc2ccc([N+](=O)[O-])cc2[nH]c1=O` (stereo not drawn): the growth inhibition in test [1] was 17.8%; in test [2] it was 15.2%; in test [3], 5%; in test [4], 26.6%; in test [5], 27.8%; in test [6], 20.7%.

Regarding `O=C(/C=C/c1ccccc1)Nc1ccccc1C(F)(F)F`, the growth inhibition in test [1] is 4.45%; in test [2], 9.05%; in test [3], 0.7%; in test [4], -3.7%; in test [5], 12.6%; in test [6] it was 18.2%.

As for `COC(=O)c1nc(N)nc(C(=O)OC)c1C(=O)c1cc(Cl)ccc1Cl`, the growth inhibition is -8.35% in test [1]; -7.9% in test [2]; -1.25% in test [3]; -18.2% in test [4]; -6.3% in test [5]; -5.65% in test [6].

Regarding `CC(C)C(=O)C(F)(F)F`, the growth inhibition in test [1] is 14.3%; in test [2] it was 2.45%; in test [3] it was -21.3%; in test [4], 6.45%; in test [5], 28.6%; in test [6] it was -2.3%.

In the case of `Cc1ccc(S(=O)(=O)NN=C2CCCCCCCCCCC2)cc1`, the growth inhibition in test [1] was -8.35%; in test [2] it was -21.4%; in test [3] it was -7.75%; in test [4] it was 7.45%; in test [5], 9.05%; in test [6], -1.8%.

Consider `O=[N+]([O-])c1ccc(-c2ccccc2)c([N+](=O)[O-])c1`, for which the growth inhibition in test [1] is -3.05%; in test [2], 0.35%; in test [3], -29.8%; in test [4] it was -31.9%; in test [5], 1.5%; in test [6] it was 17.6%.

On to `O=C(O)c1ccc(O)c2ccccc12`, for which the growth inhibition in test [1] was -21.9%; in test [2], -21.2%; in test [3] it was -15.4%; in test [4], -24.7%; in test [5] it was -13.1%; in test [6], -21.9%.

Consider `CC(N)(CCBr)C(=O)O` (stereo not drawn), for which the growth inhibition was 3.85% in test [1]; 5.2% in test [2]; -0.05% in test [3]; -4.75% in test [4]; -5.95% in test [5]; -17.4% in test [6].

`O=C1c2ccccc2C(=O)c2c(O)c3c(c(O)c21)CCCC3`: the growth inhibition is -14.4% in test [1]; 7.55% in test [2]; -1.05% in test [3]; -9.65% in test [4]; 1.95% in test [5]; 5.7% in test [6].

Regarding `CC12CCC(=O)OC1(C)OC(=O)CC2` (stereo not drawn), the growth inhibition was 10.4% in test [1]; 17.1% in test [2]; 2.85% in test [3]; -5.75% in test [4]; 7.7% in test [5]; -7.7% in test [6].

For `O=C(/C=C/c1ccc2c(c1)OCO2)c1cccc2ccccc12`, the growth inhibition in test [1] is -4.4%; in test [2], -14.6%; in test [3], -17.4%; in test [4], 4.05%; in test [5], -3%; in test [6], 5%.

On to `CCCCCCOCC(=O)O`, for which the growth inhibition in test [1] was -6.75%; in test [2] it was -11.2%; in test [3] it was -7.25%; in test [4], -19.8%; in test [5], -10.4%; in test [6] it was -13.7%.

As for `CC(=O)/C=C(O)/C=C/c1ccccc1`, the growth inhibition in test [1] is -0.9%; in test [2], 5.45%; in test [3] it was -12.9%; in test [4], 9.15%; in test [5], 14.9%; in test [6], 12.9%.

As for `O=c1[nH]c(=O)c2ncn(C3OC(CO)C(O)C3O)c2[nH]1.O=c1[nH]c(=O)c2ncn(C3OC(CO)C(O)C3O)c2[nH]1.[NH2-].[NH2-].[Pt+2]` (stereo not drawn), the growth inhibition in test [1] was 3.35%; in test [2], 33.5%; in test [3] it was 41.7%; in test [4] it was 3.55%; in test [5], -8.5%; in test [6], 40.4%.

As to `CCCOC(=O)/C=C/C(=O)N1CC(C)N(C(=O)/C=C/C(=O)OCCC)CC1C` (stereo not drawn), the growth inhibition in test [1] was 3.85%; in test [2], -1.25%; in test [3] it was 9.6%; in test [4], 42.6%; in test [5], -2.9%; in test [6], 25.2%.

With `O=C(NCc1ccc(Cl)c(Cl)c1)Nc1ccccc1Cl`, the growth inhibition in test [1] was 10.6%; in test [2], 24.4%; in test [3], 23.3%; in test [4] it was -2.7%; in test [5], 24.8%; in test [6], 17.9%.

As for `c1ccc(C2SCc3nc4cc5ccccc5cc4n32)cc1` (stereo not drawn), the growth inhibition was -21.6% in test [1]; 6.4% in test [2]; 17.1% in test [3]; 12% in test [4]; -17% in test [5]; 16.8% in test [6].
